Data as given in PubChem BioAssay AID2704 (Broad Institute, 2010).
Activity calls are given as the source filed them.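 How the source made its calls: active means a dose-dependent loss of polyadenylated product, with a fitted EC50, the dose giving half the full effect; inactive means no dose-dependent effect seen.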

Assay: GAL7 RNA poly(A) addition blockers – cell lysate, S. cerevisiae extracts, radioactive, gel readout, orthogonal assay for polyadenylation inhibitor project, dose response (AID 2704)
Details: S. cerevisiae extract

EC50, active:
Cc1ccc(-c2nn3c(C)nnc3s2)cc1NC(=O)CSc1ccc(Cl)cc1 900 µM
N#CC1(C#N)C2=C(CCCC2)NC(c2ccccc2)C1(C#N)C#N (stereo unspecified) 280 µM
N#C/C(=C/c1ccc([N+](=O)[O-])o1)c1nc2ccccc2[nH]1 1100 µM
COc1cc(/C=C2/CC/C(=C/c3ccc(O)c(OC)c3)C2=O)ccc1O 400 µM
Cc1ccc2nc(/C(C#N)=C/c3ccc([N+](=O)[O-])o3)[nH]c2c1 700 µM
CCOc1cc(/C=C2\N=C(SC(C)C(N)=O)N(c3ccc(OC(F)F)cc3)C2=O)ccc1O (stereo unspecified) 410 µM
